Calls of active or inactive are those of the source.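 Rule for the calls, unless noted: active = visually confirmed hit in the image check and inhibition above 20%; inconclusive = visually confirmed hit but inhibition not above 20%; inactive = no visual hit in the image check.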

In general, inhibition refers to the change of the read-out against control, counted positive when it falls.

A short description of assay [1]: inhibitors of TNFa-induced NFkB p65 translocation, primary screen, imaging, HUVEC, MLSMR starter and 10KST1 sets (AID 438;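 active = inhibition above 20% together with a positive visual image hit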;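 note: compound added about 3h40 before a 20 min TNFalpha stimulation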;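 for inhibition: signal is the nuclear over cytoplasmic p65 intensity ratio per well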). To be noted: HUVEC TNFa-induced p65 nuclear translocation; cell count: measured here: nuclei count (cytotoxicity indicator), at 2.08 µM; inhibition: at 2 µM, stronger effect = higher value, 0% TNFa-plus-vehicle, 100% no-TNFa wells.
Assay [2] can be described thus: reduction of polyQ htt aggregates in cells – imaging, exon1htt(103Q)mCFP cells, high-content imaging, primary screen (AID 483;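 active = visual image review flags a hit and inhibition of aggregation exceeds 20%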;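 note: compound exposure lasted 3 days before fixation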;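 for nuclei count: percent of the per-plate median nuclei count of sample wells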). Conditions: exon1htt(103Q)mCFP cell line, aggregate imaging, at 2 µM; inhibition of aggregation: stronger effect = higher value; nuclei count: measured here: cell count, toxicity.
Assay [3] can be described thus: endothelial E-selectin expression blockers – imaging, HUVEC, immunofluorescence, MLSMR starter and 10KST1 sets, primary screen (AID 487).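 For inhibition: signal is fraction of cell area covered by stained E-selectin grains.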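 For nuclei count: 100% = median nuclei count of all wells on the same plate.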 Conditions: HUVEC TNFalpha-induced E-selectin immunofluorescence imaging, at 2 µM; inhibition: stronger effect = higher value; nuclei count: measured here: cell number, toxicity.
Assay [4] deals with Voltage-gated potassium channel subunit beta-2 (Rattus norvegicus) (UniProt P62483). Put plainly: inhibitors of rat Kvbeta2 reductase activity – biochemical, NADPH fluorescence, primary screen (AID 622;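 active = fluorescence slope higher than the sample average by over 3 SD, cut at about -0.22 in these data, passing the limit was not always enough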;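 note: slope of raw intensity against log time taken from 70 to 1610 s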). Conditions: recombinant KvBeta, 4-cyanobenzaldehyde reduction, at 10 µM, stronger effect = higher value.
Assay [5] has the same target. Put plainly: enhancers of rat Kvbeta2 NADPH turnover – biochemical, NADPH fluorescence, primary screen (AID 623;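 active = NADPH fluorescence slope more negative than the mean of all samples by about 3 SD, 99.7% confidence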;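 note: fluorescence intensity change per second fitted from 20 to 320 s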). Conditions: Recombinant KvBeta, NADPH fluorescence decrease slope, 10 min; at 10 µM; stronger effect = lower value.
The target in assay [6] is Alpha-2C adrenergic receptor (Homo sapiens) (UniProt P18825). In words: compounds altering alpha2C-coupled GIRK flux – cell-based, HEK293 alpha2C/GIRK1/2, thallium flux, primary screen (AID 624;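 active = fluorescence slope after compound addition differing from the mean of all screened samples at 99.7% confidence, in either direction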;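 note: slope of fluorescence ratio to pre-addition baseline per second over 15 to 24 s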). Conditions: thallium flux BTC fluorescence, at 10 µM, actives lie on both sides.
The nature of assay [7]: blockers of RIG-like receptor reporter activation – cell-based, Sendai virus stimulus, luciferase, 10K MLSCN set, TLR/RLR signaling modifier project, primary screen (AID 602276;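 active = inhibition at or above 50% at 10 µM; inactive = inhibition below 50%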;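 note: firefly luciferase from ISG56 promoter only with Renilla not read in this screen; 0% = Sendai virus plus DMSO and 100% = medium plus DMSO without virus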). Conditions: HEK293 RL24 IRF3 luciferase reporter, at 10 µM, stronger effect = higher value.
The nature of assay [8]: TLR3 IRF3 reporter activation blockers – cell-based, poly I:C stimulus, luciferase, 10K MLSCN set, primary screen (AID 602277;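 active = inhibition of the reporter signal at or above 50%; inactive = inhibition below 50%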). Conditions: HEK293-TLR3 RL24 IRF3 luciferase reporter, at 10 µM, stronger effect = higher value. On the technique in general: In a reporter assay the amount or activity of a reporter protein is the signal.

Chain of Alpha-2C adrenergic receptor (Homo sapiens) (P18825 whole entry, looked up): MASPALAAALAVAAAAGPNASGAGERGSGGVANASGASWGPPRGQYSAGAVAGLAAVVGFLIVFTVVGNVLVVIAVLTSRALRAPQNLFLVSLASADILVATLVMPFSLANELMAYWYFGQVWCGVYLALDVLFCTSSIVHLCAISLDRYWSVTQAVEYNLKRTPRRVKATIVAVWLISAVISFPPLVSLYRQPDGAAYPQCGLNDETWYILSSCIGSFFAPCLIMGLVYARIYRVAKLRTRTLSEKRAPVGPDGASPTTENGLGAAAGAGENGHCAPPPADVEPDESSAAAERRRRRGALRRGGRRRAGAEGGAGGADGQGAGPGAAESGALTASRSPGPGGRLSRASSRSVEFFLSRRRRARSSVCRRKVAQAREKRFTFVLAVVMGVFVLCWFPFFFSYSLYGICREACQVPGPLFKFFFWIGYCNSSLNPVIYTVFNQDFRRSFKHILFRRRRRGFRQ
Chain of Voltage-gated potassium channel subunit beta-2 (Rattus norvegicus) (P62483 whole entry, looked up): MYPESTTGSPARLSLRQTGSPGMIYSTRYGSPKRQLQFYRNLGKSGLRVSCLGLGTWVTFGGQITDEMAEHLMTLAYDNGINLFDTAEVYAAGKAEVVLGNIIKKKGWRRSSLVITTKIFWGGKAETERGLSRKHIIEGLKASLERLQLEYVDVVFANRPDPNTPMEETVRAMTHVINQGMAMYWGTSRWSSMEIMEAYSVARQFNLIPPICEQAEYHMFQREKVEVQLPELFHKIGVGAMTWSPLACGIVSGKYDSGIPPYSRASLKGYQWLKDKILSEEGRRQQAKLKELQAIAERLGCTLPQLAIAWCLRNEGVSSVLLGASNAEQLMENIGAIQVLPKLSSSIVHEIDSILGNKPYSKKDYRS

For the molecule `Cc1cc(C(=O)NCc2cccnc2)no1`, the cell count in assay [1] came to 337. For the same molecule, the inhibition in assay [1] is 4.2% (inactive); in assay [3], 7.8% (inactive); in assay [7], 11.1% (inactive); in assay [8] it was 14.3% (inactive). Also, the inhibition of aggregation in assay [2] was 6.9% (inactive). In addition, the nuclei count was determined as 105% in assay [2] and 102% in assay [3]. In addition, the fluorescence slope in assay [4] is -0.5 (inactive). Also, the NADPH fluorescence slope in assay [5] was -8.2e-06 (inactive). The slope in assay [6] is 0.00709 (inactive).
With `O=C(c1ccccc1-c1nc(-c2ccccc2)no1)N1CCCC1`, in assay [1], the cell count came out at 600. The inhibition was -8.6% (inactive) in assay [1], 51% (inactive) in assay [3], -20.5% (inactive) in assay [7] and -38.1% (inactive) in assay [8]. Besides, in assay [2], the inhibition of aggregation is 0.7% (inactive). In addition, the nuclei count in assay [2] came out at 90.5%; in assay [3] it was 85.6%. The fluorescence slope in assay [4] is -0.534 (inactive). For the same molecule, the NADPH fluorescence slope in assay [5] is -2.8e-05 (inactive). In addition, the slope in assay [6] was 0.00572 (inactive).
For the molecule `O=C1CC(N2CCN(c3cccc(C(F)(F)F)c3)CC2)C(=O)N1c1ccccc1` (stereo not drawn), the cell count in assay [1] was 622. Besides, the inhibition was -1.5% (inactive) in assay [1], 64.7% (active) in assay [3], 7.76% (inactive) in assay [7] and 27.1% (inactive) in assay [8]. For the same molecule, in assay [2], the inhibition of aggregation is -3.8% (inactive). Moreover, the nuclei count came to 117% in assay [2] and 75.3% in assay [3]. In assay [4], the fluorescence slope is -0.473 (inactive). For the same molecule, in assay [5], the NADPH fluorescence slope was -1.5e-05 (inactive). The slope in assay [6] was 0.00274 (inactive).
Regarding `Cc1csc(NC(=O)c2cccs2)n1`, the cell count in assay [1] is 464. Also, the inhibition in assay [1] is 1% (inactive); in assay [3], -47.5% (inactive); in assay [7], -38.4% (inactive); in assay [8] it was -103% (inactive). In addition, the inhibition of aggregation in assay [2] is 30.4% (inactive). Further, the nuclei count in assay [2] came to 83.3%; in assay [3], 99.5%. Moreover, the fluorescence slope in assay [4] was -0.506 (inactive). Also, the NADPH fluorescence slope in assay [5] is -4.8e-05 (inactive). Also, the slope in assay [6] was 0.00677 (inactive).
With `CN(C)c1ccc(C(=O)Nc2nnc(-c3ccc(Cl)cc3)o2)cc1`, in assay [1], the cell count was 671. Moreover, the inhibition in assay [1] was 1.3% (inactive); in assay [3], -46.6% (inactive); in assay [7], 13% (inactive); in assay [8], 29.7% (inactive). In assay [2], the inhibition of aggregation was -15.9% (inactive). The nuclei count was found to be 109% in assay [2] and 113% in assay [3]. The fluorescence slope in assay [4] was -0.409 (inactive). Further, the NADPH fluorescence slope in assay [5] was -6.1e-05 (inactive). In addition, in assay [6], the slope was 0.00542 (inactive).
On to `Cc1ccc(CSc2nc3c(c(=O)[nH]2)CCC3)cc1`, for which the cell count in assay [1] turned out to be 423. The inhibition in assay [1] was 11.5% (inactive); in assay [3] it was 4.9% (inactive); in assay [7], -0.266% (inactive); in assay [8] it was 8.89% (inactive). Further, the inhibition of aggregation in assay [2] is -3.3% (inactive). In addition, the nuclei count in assay [2] and in assay [3] was 103% each time. Besides, in assay [4], the fluorescence slope is -0.363 (inactive). In addition, the NADPH fluorescence slope in assay [5] was -2.9e-05 (inactive). For the same molecule, in assay [6], the slope was 0.00659 (inactive).
In the case of `CC1(C)OC(=O)C(=CNc2ccccc2F)C(=O)O1`, the cell count in assay [1] worked out at 604. The inhibition in assay [1] was -9.5% (inactive); in assay [3] it was 22.8% (inactive); in assay [7] it was 14.1% (inactive); in assay [8], 28% (inactive). For the same molecule, in assay [2], the inhibition of aggregation is 29.9% (inactive). The nuclei count came out at 95.6% in assay [2] and 96.8% in assay [3]. Also, the fluorescence slope in assay [4] is -0.606 (inactive). For the same molecule, the NADPH fluorescence slope in assay [5] was -1.2e-05 (inactive). Moreover, the slope in assay [6] was 0.0057 (inactive).
`O=C(NCCN1C(=O)C2C3C=CC(C3)C2C1=O)N1CCOCC1` (stereo not drawn): the cell count in assay [1] was determined as 549. Moreover, the inhibition in assay [1] was -4.5% (inactive); in assay [3] it was -8.6% (inactive); in assay [7] it was 3.84% (inactive); in assay [8] it was 27.8% (inactive). In assay [2], the inhibition of aggregation was 7.2% (inactive). The nuclei count turned out to be 52.3% in assay [2] and 69.7% in assay [3]. For the same molecule, the fluorescence slope in assay [4] was -0.586 (inactive). In addition, the NADPH fluorescence slope in assay [5] is -1e-05 (inactive). Also, the slope in assay [6] was 0.00653 (inactive).
Turning to `CC(=O)Nc1ccc(S(=O)(=O)N2CCN=C2C)cc1`, the cell count in assay [1] worked out at 246. Besides, the inhibition in assay [1] is 7.6% (inactive); in assay [3], -31.5% (inactive); in assay [7], 3.93% (inactive); in assay [8] it was 19.7% (inactive). Besides, the inhibition of aggregation in assay [2] was 14.3% (inactive). Also, the figures for the nuclei count in assay [2] and in assay [3] were 86.3% and 83.1%, respectively. Besides, in assay [4], the fluorescence slope is -0.62 (inactive). Moreover, in assay [5], the NADPH fluorescence slope is -1.6e-05 (inactive). Further, the slope in assay [6] is 0.00377 (inactive).
Take `NC(=O)COC(=O)CNC(=O)c1ccc(Cl)cc1`: the cell count in assay [1] came to 450. Besides, the inhibition in assay [1] is 11.7% (inactive); in assay [3] it was 20.5% (inactive); in assay [7] it was 18.5% (inactive); in assay [8] it was 17.3% (inactive). Moreover, the inhibition of aggregation in assay [2] was 4.1% (inactive). Also, the nuclei count in assay [2] stood at 106%; in assay [3], 111%. Further, in assay [4], the fluorescence slope was -0.521 (inactive). Besides, the NADPH fluorescence slope in assay [5] is -1.3e-05 (inactive). Also, the slope in assay [6] was 0.00666 (inactive).
For `COc1ccccc1C(=O)OCn1nnc2ccccc2c1=O`, in assay [1], the cell count is 714. Further, the inhibition is -21.1% (inactive) in assay [1], -15.2% (inactive) in assay [3], 12.3% (inactive) in assay [7] and 22.5% (inactive) in assay [8]. Moreover, the inhibition of aggregation in assay [2] is 6.6% (inactive). The nuclei count in assay [2] is 103%; in assay [3] it was 106%. The fluorescence slope in assay [4] is -0.421 (inactive). The NADPH fluorescence slope in assay [5] is -4e-05 (inactive). Further, the slope in assay [6] was 0.00465 (inactive).
As to `CCOCCCNC(=O)c1ccc2c(c1)N(Cc1ccccc1)C(=O)CS2=O` (stereo not drawn), the cell count in assay [1] stood at 754. The inhibition was -7.4% (inactive) in assay [1], -20.2% (inactive) in assay [3], -4.11% (inactive) in assay [7] and 21% (inactive) in assay [8]. Further, the inhibition of aggregation in assay [2] was -19% (inactive). Further, the nuclei count in assay [2] was 94.2%; in assay [3], 125%. In addition, the fluorescence slope in assay [4] was -0.525 (inactive). In assay [5], the NADPH fluorescence slope is -1e-05 (inactive). Further, the slope in assay [6] is 0.00701 (inactive).
Take `Cc1cc(C(=O)OCC(=O)N2c3ccccc3CC2C)c(C)o1` (stereo not drawn): the cell count in assay [1] turned out to be 733. The inhibition in assay [1] is -9.6% (inactive); in assay [3], -49.5% (inactive); in assay [7] it was -14.2% (inactive); in assay [8], -2.49% (inactive). In addition, in assay [2], the inhibition of aggregation was 3.2% (inactive). The nuclei count in assay [2] was found to be 85.1%; in assay [3], 111%. Also, in assay [4], the fluorescence slope was -0.425 (inactive). For the same molecule, the NADPH fluorescence slope in assay [5] was 2.6e-05 (inactive). Besides, the slope in assay [6] was 0.00532 (inactive).
